{"source": "PubChem BioAssay AID2716", "about": "(Broad Institute, 2010)", "note": "Among all 320,000 compounds or so, about 3,300 (1%) were called active. Many of the other results were omitted from the sample, so actives are more common in it than they were. Values without a mark were called inactive.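 The calls were made as follows: active = every valid replicate shows activation above 250% relative to neutral control wells; inactive = the rest, any valid replicate at or below 250%.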", "data": [{"test": "yeast Mot1-301 growth rescue at high temperature, primary screen, SUMOylation pathway inhibitor project, S. cerevisiae, ATP luminescence, 38.5C (AID 2716);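 also: OY570 slx delta 5 strain wells were the positive control but not used for scaling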", "conditions": "S. cerevisiae Mot1-301 growth rescue, at 18.8 µM, hits give high values, percent above DMSO median, 100 means doubled", "values": [{"smiles": "O=C(c1cccnc1)N1CCN(S(=O)(=O)c2cccs2)CC1", "growth rescue": "-2.05%"}, {"smiles": "COc1ccc(OCC(=O)N2CCN(C(=O)COc3ccccc3)CC2)cc1", "growth rescue": "-6.56%"}, {"smiles": "COc1ccccc1-c1c(C#N)c(N)nc2c1CCC2", "growth rescue": "-0.44%"}, {"smiles": "CN(CCO)c1ccc(/C=N/Nc2nncc3ccccc23)cc1", "growth rescue": "20.6%"}, {"smiles": "CNC(=O)/C(C#N)=C/c1c(F)cccc1Cl", "growth rescue": "-36.4%"}, {"smiles": "Cc1cc(C)cc(C(=O)NC(CC(N)=O)c2ccc(N3CCC(N4CCCCC4)CC3)c([N+](=O)[O-])c2)c1", "note": "(centres undefined)", "growth rescue": "855% (active)"}, {"smiles": "CCOc1ccc(N(CC)S(=O)(=O)c2cccc3nsnc23)cc1", "growth rescue": "487% (active)"}, {"smiles": "Cc1ccc(O)c(CNc2nc3ccccc3n2C)c1", "growth rescue": "913% (active)"}, {"smiles": "Cc1ccc(CNC(=O)C2(C(F)(F)F)C/C(=C\\Cc3ccccc3)CCCO2)o1", "note": "(centres undefined)", "growth rescue": "17.2%"}, {"smiles": "CN(CC(=O)NCc1cccnc1)S(=O)(=O)c1cc(Cl)ccc1Cl", "growth rescue": "249%"}, {"smiles": "Cc1cc(C)cc(Oc2nc3c(C)cccn3c(=O)c2/C=C(\\C#N)C(=O)NC2CCS(=O)(=O)C2)c1", "note": "(centres undefined)", "growth rescue": "-14%"}, {"smiles": "COC(=O)Cn1c(O)c(N=NC(=O)OC)c2ccccc21", "growth rescue": "-22.3%"}, {"smiles": "NC(=O)C1CCN(C(=O)COc2ccc3c4c(c(=O)oc3c2)CCC4)CC1", "growth rescue": "296% (active)"}, {"smiles": "CCc1ccccc1S(=O)(=O)Cc1ccc(C(=O)NCCc2ccccc2)o1", "growth rescue": "-2.78%"}, {"smiles": "Cc1cccc(NC(=O)CCn2c(=O)oc3ccccc32)c1", "growth rescue": "-12.1%"}, {"smiles": "O=C(CN1C(=O)/C(=C/c2ccccc2F)Sc2ccccc21)NCc1cccnc1", "growth rescue": "-3.97%"}, {"smiles": "Cc1cccc(N2CCN(S(=O)(=O)c3ccc4[nH]c(=O)c(=O)[nH]c4c3)CC2C)c1", "note": "(centres undefined)", "growth rescue": "2.34%"}, {"smiles": "CCOc1ccc(-c2cn(S(=O)(=O)c3cccc4nsnc34)nc2N)cc1", "growth rescue": "8.29%"}, {"smiles": "CCOc1ccc(C(C(=O)NCCOC)N(CCOC)C(=O)CCC(=O)Nc2ccccn2)cc1", "note": "(centres undefined)", "growth rescue": "0.544%"}, {"smiles": "COc1ccc(OCCC(=O)c2ccc(OC)cc2)cc1", "growth rescue": "614% (active)"}, {"smiles": "CC(C)[C@@H]1NC(=O)c2cc([N+](=O)[O-])cc(I)c2NCCC[C@@H](C(=O)NC(CC(=O)O)C(N)=O)NC(=O)[C@H](CO)NC1=O", "note": "(some centres undefined)", "growth rescue": "-3.93%"}, {"smiles": "N#Cc1c(-c2ccccc2)nc(SCc2ccc([N+](=O)[O-])cc2)[nH]c1=O", "growth rescue": "10.6%"}, {"smiles": "CC(C)n1c(NCc2c[nH]c3ccccc23)nc2ccccc21", "growth rescue": "5.8%"}, {"smiles": "O=S(=O)(NCCc1ccc(F)cc1)c1cccc2cccnc12", "growth rescue": "-5.12%"}, {"smiles": "Cc1cccc(N(C)C(=O)c2cc3c(=O)[nH]c4ccc(C)cc4c3s2)c1", "growth rescue": "675% (active)"}, {"smiles": "O=C(CCNC(=O)c1ccc(Br)cc1)NCCCc1ccccc1", "growth rescue": "0.819%"}, {"smiles": "CC(C)N(C(=O)CSc1nc(COc2ccccc2)nc2ccccc12)C(C)C", "growth rescue": "-2%"}, {"smiles": "CCOCCCNCc1ccc(OCc2ccc(F)cc2)c(OC)c1", "growth rescue": "445% (active)"}, {"smiles": "Nc1nc(SCCOc2ccccc2)n[nH]1", "growth rescue": "-18.7%"}, {"smiles": "CCc1ccccc1NC1c2ccccc2C(=O)N1c1cccnc1", "note": "(centres undefined)", "growth rescue": "462% (active)"}, {"smiles": "O=C(OC1CCCCC1=O)c1cccc(S(=O)(=O)NCc2ccccc2)c1", "note": "(centres undefined)", "growth rescue": "12.9%"}, {"smiles": "N#C/C(=C(\\O)CCl)c1nnc2n1CCCCC2", "growth rescue": "10%"}, {"smiles": "CN(C)C(=O)c1coc2nc3ccccc3nc12", "growth rescue": "924% (active)"}, {"smiles": "COC(=O)CCCC1=CC2=CC(=O)C(C)(OC(=O)c3cccs3)C(=O)C2=CN1CC(C)C", "note": "(centres undefined)", "growth rescue": "13.6%"}, {"smiles": "CCCCc1nccn1CCn1ccnc1CCCC", "growth rescue": "1.48%"}, {"smiles": "COc1cccc2cc(C(=O)NCc3ccc(C)cc3)c(=N)oc12", "growth rescue": "-7.41%"}, {"smiles": "Cc1cn(C)c(=O)n(C)c1=O", "growth rescue": "274%"}, {"smiles": "COc1ccc(NC(=O)CSc2nnc(-c3cccs3)n2Cc2ccco2)cc1OC", "growth rescue": "22.9%"}, {"smiles": "CC(Oc1ccccc1[N+](=O)[O-])C(=O)N/N=C/c1ccoc1", "note": "(centres undefined)", "growth rescue": "547% (active)"}, {"smiles": "Cc1ccc(Nc2nc(CSc3nnnn3-c3ccccc3)cc(=O)[nH]2)cc1", "growth rescue": "3.22%"}, {"smiles": "COc1ccc(C(C)=O)cc1CN1C(=O)NC2(CCCCC2C)C1=O", "note": "(centres undefined)", "growth rescue": "115%"}, {"smiles": "Cc1ccc(S(=O)(=O)NC(=O)N2CCCN(Cc3ccc(F)cc3)CC2)cc1", "growth rescue": "290%"}, {"smiles": "O=C(NCc1ccccc1Cl)c1ccc2c(=O)n(CC3CCCO3)c(=S)[nH]c2c1", "note": "(centres undefined)", "growth rescue": "-7.73%"}, {"smiles": "CC(=O)N1CCN(S(=O)(=O)c2ccc(C)c([N+](=O)[O-])c2)C1C(C)C", "note": "(centres undefined)", "growth rescue": "-18.3%"}, {"smiles": "CCCCc1nc2cc(C(=O)NCCc3cnn(C)c3)ccc2o1", "growth rescue": "249%"}, {"smiles": "CCOc1ccc(C(C(=O)NC2CCCC2)N(C(=O)c2snc(C(N)=O)c2N)C2CCCC2)cc1", "note": "(centres undefined)", "growth rescue": "922% (active)"}, {"smiles": "Cn1cc([N+](=O)[O-])c(C(=O)Nc2ccc3c(c2)OCCO3)n1", "growth rescue": "-2.5%"}, {"smiles": "COC(=O)Cn1cc(/C=C/[N+](=O)[O-])c2ccccc21", "growth rescue": "5.69%"}, {"smiles": "Cc1ccc(-c2cn3cc(C)ccc3n2)cc1", "growth rescue": "297% (active)"}, {"smiles": "COc1cccc(N(CC(=O)NCc2ccccc2)C(=O)CCC(=O)Nc2nccs2)c1", "growth rescue": "-6.15%"}, {"smiles": "CCc1nc2ccccc2c(C(=O)OC2CCCCC2=O)c1C", "note": "(centres undefined)", "growth rescue": "377% (active)"}, {"smiles": "COc1cc(CO)ccc1OCC(=O)Nc1cccc2ccccc12", "growth rescue": "314% (active)"}, {"smiles": "Cc1c(Br)cc(C(=O)N2CCCCCC2)c(C)c1C", "growth rescue": "15.2%"}, {"smiles": "COc1ccc(S(=O)(=O)NC(C)C(=O)Nc2cccc([N+](=O)[O-])c2)cc1", "note": "(centres undefined)", "growth rescue": "-16.6%"}, {"smiles": "O=C1C2N=NN(CC(=O)N3N=C(c4cccc5ccccc45)CC3c3ccccc3)C2C(=O)N1c1ccccc1", "note": "(centres undefined)", "growth rescue": "-6.23%"}, {"smiles": "O=C(CNC(=O)c1ccco1)NNC(=O)c1ccc(Br)cc1", "growth rescue": "19.3%"}, {"smiles": "CC(=O)Nc1ccc(/C(C)=N/NC(=O)CN(c2ccccc2Br)S(C)(=O)=O)cc1", "growth rescue": "-7.93%"}, {"smiles": "COc1cc(CC(=O)N2CCC(n3nccc3NC(=O)C3CC3)CC2)cc(OC)c1OC", "growth rescue": "7.3%"}, {"smiles": "COc1ccccc1OC(C)C(=O)Nc1ccc(S(=O)(=O)Nc2nccs2)cc1", "note": "(centres undefined)", "growth rescue": "7.27%"}]}]}
